Laboratory results published in PubChem BioAssay AID1159580 (chemical genetic matrix, 2015).
The whole screen tested about 5,500 compounds, of which about 2,000 (36%) were called active. Inconclusive results (about 18%) are left out. Rule as the data show it: active = normalized growth mostly below about 0.91 (no sharp cut-off); inconclusive = no clear call, values can overlap the other calls; inactive = mostly above about 0.92. The list shows a part of the results.

Assay: chemical genetic growth profiling, strain panel (AID 1159580);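 also: tested at 20 µM; growth read once vehicle control cultures reached saturation at 30 °C; 1 = growth at the plate median or of vehicle wells; lower values mean less growth of the strain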
Conditions: growth OD

Measured: normalized growth

COc1ccc(C(CN(C)C)C2(O)CCCCC2)cc1 (stereo unspecified)
inactive: S. cerevisiae deletion strains, locus YKL009W, strain mrt4, stronger effect = lower value 0.978 | S. cerevisiae deletion strains, locus YKL068W, stronger effect = lower value 0.996 | S. cerevisiae deletion strains, locus YKL085W, strain MDH1 (second series), stronger effect = lower value 0.994 | S. cerevisiae deletion strains, locus YKL085W, strain MDH1, stronger effect = lower value 0.994 | S. cerevisiae deletion strains, locus YKL160W, strain elf1, stronger effect = lower value 0.97 | S. cerevisiae deletion strains, locus YKL190W, strain CNB1, stronger effect = lower value 1 | S. cerevisiae deletion strains, locus YKR001C, strain vps1, stronger effect = lower value 0.977 | S. cerevisiae deletion strains, locus YKR026C, strain gcn3, stronger effect = lower value 0.994 | S. cerevisiae deletion strains, locus YKR091W, strain srl3, stronger effect = lower value 0.969 | S. cerevisiae deletion strains, locus YLL001W, strain dnm1, stronger effect = lower value 0.981 | S. cerevisiae deletion strains, locus YLL026W, stronger effect = lower value 0.997 | S. cerevisiae deletion strains, locus YLL041C, strain sdh2, stronger effect = lower value 0.979 | S. cerevisiae deletion strains, locus YLR027C, strain aat2, stronger effect = lower value 0.989 | S. cerevisiae deletion strains, locus YLR039C, strain RIC1, stronger effect = lower value 1.05 | S. cerevisiae deletion strains, locus YLR058C, strain SHM2, stronger effect = lower value 1.01 | S. cerevisiae deletion strains, locus YLR102C, strain apc9, stronger effect = lower value 0.989 | S. cerevisiae deletion strains, locus YLR113W, strain HOG1, stronger effect = lower value 1.04 | S. cerevisiae deletion strains, locus YLR221C, strain rsa3, stronger effect = lower value 1.01 | S. cerevisiae deletion strains, locus YLR258W, strain gsy2, stronger effect = lower value 0.978 | S. cerevisiae deletion strains, locus YLR262C, strain YPT6 (second series), stronger effect = lower value 0.966 | S. cerevisiae deletion strains, locus YLR262C, strain YPT6, stronger effect = lower value 1.03 | S. cerevisiae deletion strains, locus YLR268W, strain sec22, stronger effect = lower value 0.981 | S. cerevisiae deletion strains, locus YLR320W, strain mms22, stronger effect = lower value 1.02 | S. cerevisiae deletion strains, locus YLR330W, strain CHS5, stronger effect = lower value 1.01 | S. cerevisiae deletion strains, locus YLR342W, strain FKS1 (second series), stronger effect = lower value 1.03 | S. cerevisiae deletion strains, locus YLR342W, strain FKS1, stronger effect = lower value 0.976 | S. cerevisiae deletion strains, locus YLR357W, strain rsc2, stronger effect = lower value 0.936 | S. cerevisiae deletion strains, locus YLR370C, strain arc18, stronger effect = lower value 0.989 | S. cerevisiae deletion strains, locus YLR371W, strain rom2, stronger effect = lower value 0.985 | S. cerevisiae deletion strains, locus YLR384C, strain iki3, stronger effect = lower value 0.996 | S. cerevisiae deletion strains, locus YLR418C, strain cdc73, stronger effect = lower value 0.96 | S. cerevisiae deletion strains, locus YML016C, strain PPZ1, stronger effect = lower value 1.01 | S. cerevisiae deletion strains, locus YML032C, strain rad52, stronger effect = lower value 0.991 | S. cerevisiae deletion strains, locus YML120C, strain ndi1, stronger effect = lower value 1 | S. cerevisiae deletion strains, locus YML124C, strain tub3, stronger effect = lower value 0.989 | S. cerevisiae deletion strains, locus YMR058W, strain fet3, stronger effect = lower value 0.989 | S. cerevisiae deletion strains, locus YMR078C, strain ctf18, stronger effect = lower value 0.993 | S. cerevisiae deletion strains, locus YMR125W, strain sto1, stronger effect = lower value 0.919 | S. cerevisiae deletion strains, locus YMR129W, stronger effect = lower value 0.993 | S. cerevisiae deletion strains, locus YMR205C, strain PFK2, stronger effect = lower value 0.998 | S. cerevisiae deletion strains, locus YMR223W, strain ubp8, stronger effect = lower value 0.99 | S. cerevisiae deletion strains, locus YMR231W, strain pep5, stronger effect = lower value 0.978 | S. cerevisiae deletion strains, locus YMR263W, strain SAP30, stronger effect = lower value 1.01 | S. cerevisiae deletion strains, locus YMR307W, strain GAS1, stronger effect = lower value 1 | S. cerevisiae deletion strains, locus YNL067W, strain RPL9B, stronger effect = lower value 0.991 | S. cerevisiae deletion strains, locus YNL071W, strain lat1, stronger effect = lower value 1 | S. cerevisiae deletion strains, locus YNL128W, strain TEP1, stronger effect = lower value 1.01 | S. cerevisiae deletion strains, locus YNL153C, strain GIM3, stronger effect = lower value 1.01 | S. cerevisiae deletion strains, locus YNL183C, strain NPR1, stronger effect = lower value 0.969 | S. cerevisiae deletion strains, locus YNL209W, strain ssb2, stronger effect = lower value 0.981 | S. cerevisiae deletion strains, locus YNL233W, strain BNI4, stronger effect = lower value 1.02 | S. cerevisiae deletion strains, locus YNL248C, strain rpa49, stronger effect = lower value 0.925 | S. cerevisiae deletion strains, locus YNL250W, strain rad50, stronger effect = lower value 0.993 | S. cerevisiae deletion strains, locus YNL271C, strain bni1, stronger effect = lower value 0.987 | S. cerevisiae deletion strains, locus YNL298W, strain CLA4, stronger effect = lower value 0.991 | S. cerevisiae deletion strains, locus YNL307C, strain MCK1, stronger effect = lower value 0.981 | S. cerevisiae deletion strains, locus YNL322C, strain KRE1 (second series), stronger effect = lower value 0.965 | S. cerevisiae deletion strains, locus YNL322C, strain KRE1, stronger effect = lower value 1.01 | S. cerevisiae deletion strains, locus YNR049C, strain mso1, stronger effect = lower value 0.982 | S. cerevisiae deletion strains, locus YNR052C, strain pop2, stronger effect = lower value 0.998 | S. cerevisiae deletion strains, locus YOL006C, strain TOP1, stronger effect = lower value 1.04 | S. cerevisiae deletion strains, locus YOL012C, strain htz1 0.805 | S. cerevisiae deletion strains, locus YOL147C, strain pex11, stronger effect = lower value 0.984 | S. cerevisiae deletion strains, locus YOR001W, strain rrp6, stronger effect = lower value 1.01 | S. cerevisiae deletion strains, locus YOR061W, strain CKA2, stronger effect = lower value 1.01 | S. cerevisiae deletion strains, locus YOR069W, strain VPS5, stronger effect = lower value 0.995 | S. cerevisiae deletion strains, locus YOR070C, strain gyp1, stronger effect = lower value 0.986 | S. cerevisiae deletion strains, locus YOR080W, strain dia2, stronger effect = lower value 0.973 | S. cerevisiae deletion strains, locus YOR083W, strain WHI5, stronger effect = lower value 0.932 | S. cerevisiae deletion strains, locus YOR106W, strain vam3, stronger effect = lower value 0.967 | S. cerevisiae deletion strains, locus YOR136W, strain idh2, stronger effect = lower value 0.986 | S. cerevisiae deletion strains, locus YOR144C, strain elg1, stronger effect = lower value 0.998 | S. cerevisiae deletion strains, locus YOR184W, strain ser1, stronger effect = lower value 1 | S. cerevisiae deletion strains, locus YOR231W, strain MKK1, stronger effect = lower value 1.01 | S. cerevisiae deletion strains, locus YOR265W, strain rbl2, stronger effect = lower value 0.989 | S. cerevisiae deletion strains, locus YOR270C, strain vph1, stronger effect = lower value 0.945 | S. cerevisiae deletion strains, locus YOR290C, strain snf2, stronger effect = lower value 0.974 | S. cerevisiae deletion strains, locus YOR316C, strain cot1, stronger effect = lower value 0.999 | S. cerevisiae deletion strains, locus YPL051W, strain arl3, stronger effect = lower value 0.994 | S. cerevisiae deletion strains, locus YPL055C, strain LGE1, stronger effect = lower value 1.03 | S. cerevisiae deletion strains, locus YPL078C, strain atp4, stronger effect = lower value 0.969 | S. cerevisiae deletion strains, locus YPL106C, strain sse1, stronger effect = lower value 0.977 | S. cerevisiae deletion strains, locus YPL240C, strain hsp82, stronger effect = lower value 0.996 | S. cerevisiae deletion strains, locus YPL241C, strain CIN2, stronger effect = lower value 1 | S. cerevisiae deletion strains, locus YPL256C, strain CLN2, stronger effect = lower value 0.992 | S. cerevisiae deletion strains, locus YPR119W, strain clb2, stronger effect = lower value 0.993 | S. cerevisiae deletion strains, locus YPR141C, strain kar3, stronger effect = lower value 0.991 | S. cerevisiae deletion strains, locus YPR163C, strain tif3, stronger effect = lower value 0.984 | S. cerevisiae deletion strains, locus YPR167C, strain met16, stronger effect = lower value 0.989 | S. cerevisiae deletion strains, strain wtn01, stronger effect = lower value 0.983 | S. cerevisiae strains, strain wild type, stronger effect = lower value 1
